Experiment [1] is described as follows: ACEA_ER_80hr: ACEA Biosciences xCELLigence Real-Time Cell Analysis on Estrogen Receptor Agonism for Proliferation (AID 2282667; active means hit-call score of the fitted dose curve at least 0.9, where 1 is the maximum). The following applies: T47D proliferation, impedance (xCELLigence), 80 h. The method in brief: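 Real-time electrical impedance tracked growth of the human breast line T47D, with the 80 h post-dosing value used. Dosing spanned eight 1:4 steps down from a 100 uM final top concentration, run in duplicate.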

Experiment [2] can be described thus: APR_HepG2_CellCycleArrest_24hr: Apredica 24-hour HepG2 Assay for Cell Cycle Arrest (AID 2282905).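 Further: cell cycle arrest scored as ratio of 2N to 4N nuclear DNA content.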 The following applies: imaging, actives raise or lower the signal. The method in brief: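 HepG2 cells were exposed to compounds at 0.39–200 uM (ten concentrations, duplicate) in 0.5% v/v DMSO for 24 hr. After formaldehyde fixation and Triton permeabilization, Hoechst 33342-stained nuclei were imaged at 20x; DNA content was quantified, with bidirectional fitting against DMSO.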

Experiment [3] in a line: APR_HepG2_NuclearSize_24hr: Apredica 24-hour HepG2 Assay for Nuclear Size (AID 2282907). The following applies: high-content imaging, actives raise or lower the signal. The method in brief: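 HepG2 human liver cells were exposed for 24 hr to compounds at 0.39–200 uM (ten concentrations, duplicate) in 0.5% v/v DMSO. They were then formaldehyde-fixed, Triton-permeabilized and Hoechst 33342-stained, and nuclear diameter was imaged at 20x. Bidirectional fits were made against DMSO.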

Experiment [4] in a line: APR_HepG2_CellLoss_24hr: Apredica 24-hour HepG2 Assay for Cell Loss (AID 2282908). The settings on record: high-content imaging. In a few lines: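 Compounds were tested at 0.39–200 uM in duplicate with 0.5% v/v DMSO final. Cells were then fixed in 3.7% formaldehyde, Hoechst 33342 nuclei were imaged at 20x by HCS, and cell number was fitted bidirectionally against DMSO.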

Experiment [5] is described as follows: APR_HepG2_MicrotubuleCSK_24hr: Apredica 24-hour HepG2 Assay for Microtubule CSK Stabilty (AID 2282909). The settings on record: HepG2 microtubule cytoskeleton imaging, actives raise or lower the signal. In a few lines: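 HepG2 cells exposed 24 h to compounds at 0.39–200 uM (duplicate, 0.5% v/v DMSO final), then fixed, permeabilized and immunostained for alpha-tubulin with Hoechst 33342. Cytoskeleton imaged at 20x; bidirectional fit versus DMSO baseline.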

The nature of experiment [6]: APR_HepG2_MitoticArrest_24hr: Apredica 24-hour HepG2 Assay for Mitotic Arrest (AID 2282910). The following applies: high-content imaging, actives raise or lower the signal. The method in brief: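 HepG2 cells, 24 h exposure at 0.39-200 uM (10 concentrations, duplicate, 0.5% DMSO). Fixed, stained for phospho-histone H3 with Hoechst; imaged by high-content microscopy, bidirectional fit versus DMSO.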

Experiment [7] in a line: APR_HepG2_MitoMembPot_24hr: Apredica 24-hour HepG2 Assay for Mitochondrial Membrane Potential (AID 2282911). The following applies: imaging, actives raise or lower the signal. The method in brief:
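Cells are dosed for 24 hr across 0.39 to 200 uM with solvent held at 0.5% DMSO. They are then stained with 250 nM MitoTracker Red CMXRos for 30 min, fixed in 3.7% formaldehyde and imaged.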

Experiment [8] in a line: APR_HepG2_MitoMass_24hr: Apredica 24-hour HepG2 Assay for Mitochondrial Mass (AID 2282912). The following applies: high-content imaging, actives raise or lower the signal. In a few lines: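 Human HepG2 liver cells were exposed for 24 hr to compounds at 0.39–200 uM (duplicates, 0.5% v/v DMSO final). They were stained live with 250 nM MitoTracker Red CMXRos for 30 min, fixed in 3.7% formaldehyde, and imaged by HCS fluorescence; signals were fitted bidirectionally against DMSO.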

The nature of experiment [9]: APR_HepG2_CellCycleArrest_72hr: Apredica 72-hour HepG2 Assay for Cell Cycle Arrest (AID 2282914). The settings on record: high-content imaging, actives raise or lower the signal. In a few lines:
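Read-out is Hoechst-stained nuclear DNA content measured by automated fluorescence imaging (20x, six images per well), fitted in both directions relative to DMSO. Human HepG2 liver cells received 0.39–200 uM compound for 72 hr at 0.5% v/v DMSO.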

A short description of experiment [10]: APR_HepG2_CellLoss_72hr: Apredica 72-hour HepG2 Assay for Cell Loss (AID 2282915). The following applies: high-content imaging. In a few lines:
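HepG2 cells exposed 72 h to compound at 0.39–200 uM (10 concentrations, duplicate) in 0.5% DMSO. Fixed with 3.7% formaldehyde and Hoechst 33342-stained. Imaged at 20x; nuclear count gives cell number, fitted bidirectionally versus DMSO.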

Experiment [11] can be described thus: APR_HepG2_P-H2AX_72hr: Apredica 72-hour HepG2 Assay for H2AX Phosphorylation (AID 2282916).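 Further: phospho-histone H2A.x immunostain intensity per cell marking DNA damage.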 The settings on record: imaging, actives raise or lower the signal. In a few lines:
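HepG2 human liver cells were exposed for 72 hr to compounds at 0.39–200 uM (10 concentrations, duplicate per plate) in 0.5% v/v DMSO. Fixed, permeabilized cells were immunolabeled for phospho-histone H2A.x with Hoechst 33342 and imaged by HCS fluorescence; bidirectional fit versus DMSO.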

The nature of experiment [12]: APR_HepG2_MitoMembPot_72hr: Apredica 72-hour HepG2 Assay for Mitochondrial Membrane Potential (AID 2282917). The settings on record: imaging, actives raise or lower the signal. The method in brief: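 HepG2 cells dosed 72 hr with compound at 0.39–200 uM in duplicate, 0.5% v/v DMSO final. Mitochondria stained with 250 nM MitoTracker Red CMXRos for 30 min before formaldehyde fixation, imaged by high-content fluorescence; bidirectional fit versus DMSO.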

Experiment [13] in a line: APR_HepG2_MicrotubuleCSK_72hr: Apredica 72-hour HepG2 Assay for Microtubule CSK Stabilty (AID 2282919). The following applies: HepG2 microtubule cytoskeleton, high-content imaging, actives raise or lower the signal. The method in brief:
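HepG2 cells were exposed 72 hr to compound at 0.39–200 uM in duplicate (0.5% DMSO final), then fixed and permeabilized. Alpha-tubulin immunofluorescence was imaged by high-content microscopy, with bidirectional fitting against DMSO and taxol as positive control.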

The nature of experiment [14]: APR_HepG2_P-H2AX_24hr: Apredica 24-hour HepG2 Assay for H2AX Phosphorylation (AID 2282920). The settings on record: high-content imaging, actives raise or lower the signal. The method in brief:
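HepG2, 24 hr, cpd 0.39–200 uM (10 conc, duplicate), DMSO 0.5% v/v final. Fix 3.7% formaldehyde, Triton X-100 permeabilize, anti-phospho-H2A.x 1:200 + Hoechst 2 ug/mL. Imaged, bidirectional fit vs DMSO.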

The nature of experiment [15]: APR_HepG2_StressKinase_72hr: Apredica 72-hour HepG2 Assay for Stress Kinase (AID 2282921). The following applies: HepG2 stress kinase (phospho-c-Jun) imaging, actives raise or lower the signal. In a few lines:
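Cells were exposed for 72 h to ten concentrations (0.39–200 uM, duplicate) at 0.5% v/v DMSO final, then fixed with 3.7% formaldehyde, permeabilized and immunostained for phospho-c-Jun (Cy3 secondary) with Hoechst nuclear counterstain.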

A short description of experiment [16]: APR_HepG2_StressKinase_24hr: Apredica 24-hour HepG2 Assay for Stress Kinase (AID 2282922). The following applies: HepG2 stress kinase (phospho-c-Jun) imaging, actives raise or lower the signal. The method in brief:
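HepG2 cells exposed 24 h to 0.39–200 uM compound in duplicate (0.5% v/v DMSO final). Cells fixed in 3.7% formaldehyde, permeabilized and immunostained for phospho-c-Jun; read by high-content fluorescence imaging, fitted bidirectionally against DMSO.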

Experiment [17] is described as follows: APR_HepG2_p53Act_24hr: Apredica 24-hour HepG2 Assay for p53 Activation (AID 2282913).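 Further: p53 protein immunofluorescence averaged per cell in HepG2 with Hoechst nuclei.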 The settings on record: high-content imaging, actives raise or lower the signal. In a few lines:
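Human HepG2 liver cells; 24 hr cpd treatment, 0.39–200 uM, 0.5% DMSO final. Fixed in 3.7% formaldehyde, permeabilized with 0.5% Triton X-100, stained with anti-p53/Cy5 plus Hoechst 33342. Six images per well at 20x; gain or loss vs DMSO.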

Experiment [18] in a line: APR_HepG2_p53Act_72hr: Apredica 72-hour HepG2 Assay for p53 Activation (AID 2282923).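 Further: average cellular p53 protein immunofluorescence intensity in HepG2 cells.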 The settings on record: high-content imaging, actives raise or lower the signal. In a few lines: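 Cells were dosed for 72 hr with compounds at 0.39–200 uM in duplicate (final DMSO 0.5% v/v), then fixed in 3.7% formaldehyde, permeabilized with Triton X-100 and immunostained for p53 (Cy5) with Hoechst 33342 nuclear counterstain.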

Inconclusive results are not listed. Activity calls are given as the source filed them. How the source made its calls, unless noted: active means hit-call score of the fitted dose curve at least 0.9, where 1 is the maximum; inactive means score below 0.9.

One may read the AC50 as the midpoint of the concentration-response curve, whichever way the signal moves. Take `CN(C)C(=O)Cl`: the AC50 in experiment [1] is 38.7 µM (active). Also, the compound was called inactive in experiment [2], in [3], in experiment [4], in experiment [5], in experiment [6] and in experiment [7]. Further, the compound was called inactive in experiment [8], in experiment [9], in experiment [10], in experiment [11], in experiment [12] and in [13]. For the same compound, the compound was classed as inactive in [14], in experiment [15] and in experiment [16].
As for `C=CC(=O)OCC(CC)(COC(=O)C=C)COC(=O)C=C`, in experiment [1], the result was inactive.
For `ClC(Cl)=C(c1ccc(Cl)cc1)c1ccccc1Cl`, in [1], the result was inactive.
With `ClC(Cl)c1ccccc1`, the compound was classed as inactive in experiment [1], in experiment [2], in experiment [3], in experiment [4], in experiment [5] and in [6]. Besides, the compound was classed as inactive in experiment [7], in experiment [9], in [10], in experiment [11], in experiment [12] and in experiment [13]. Besides, the compound was classed as inactive in experiment [14], in experiment [15] and in [16].
Consider `c1ccc(OP(Oc2ccccc2)Oc2ccccc2)cc1`, for which the compound was called inactive in experiment [1], in experiment [2], in [3], in experiment [4], in experiment [5] and in experiment [6]. For the same compound, the result in experiment [7], in experiment [17], in experiment [9], in experiment [10], in experiment [11] and in experiment [12] was inactive. Besides, the compound was classed as inactive in [13], in experiment [14], in experiment [15], in experiment [16] and in experiment [18].
Regarding `COCCOCCO`, the call in experiment [1], in experiment [2], in experiment [3], in [4], in experiment [5] and in experiment [6] was inactive. Besides, the compound was called inactive in experiment [7], in experiment [9], in [10], in experiment [11], in experiment [12] and in experiment [13]. In addition, the result in [14], in [15] and in experiment [16] was inactive.
For `c1nc[nH]n1`, the compound was classed as inactive in [1], in experiment [2], in experiment [3], in experiment [4], in experiment [5] and in experiment [6]. The outcome in experiment [7], in [17], in experiment [9], in experiment [10], in experiment [11] and in experiment [12] was inactive. Moreover, the compound was classed as inactive in [13], in experiment [14], in [15], in experiment [16] and in experiment [18].
Turning to `[N-]=[N+]=[N-]`, the compound was classed as inactive in experiment [1], in experiment [2], in experiment [3], in experiment [4], in [5] and in experiment [6]. Also, the compound was classed as inactive in experiment [7], in experiment [17], in experiment [9], in [10], in experiment [11] and in [12]. The outcome in [13], in experiment [14], in [15], in experiment [16] and in experiment [18] was inactive.

Source of the values: PubChem BioAssay (EPA / NIEHS).
